Compounds without any hit were thinned out: in the full panel of roughly 83,000, 20% have a hit.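 Assay: single dose, 48 h. Readout: percent growth (0 = no net growth; negative = cell death). Active: <10.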 The source made the active and inactive calls.
System: EKVX NSCLC
Test: NCI-60 one-dose screen, 48 h (100 = growth as untreated, 0 = no growth, -100 = all killed)
Conditions: 10 µM unless noted

| Structure (SMILES) | growth |
| --- | --- |
| Cc1ccc2[nH]c3nc4cccnc4c(C)c3c2c1 | 9.94% (active) |
| O=[N+]([O-])c1ccccc1NC1c2ccccc2Oc2ccccc21 | 78.2% (inactive) |
| C=CCn1c(SCC(=O)Nc2ccc(C(=O)/C=C/c3cc(OC)c(OC)c(OC)c3)cc2)nnc1-c1ccc(OC)cc1 | 14.1% (inactive) |
| O=C(NCCNc1nccc(-c2c(-c3cccc(O)c3)nc3sccn23)n1)c1ccccc1O | 66.8% (inactive) |

System: SN12C renal
Test: as above
Conditions: 10 µM unless noted

| Structure (SMILES) | growth |
| --- | --- |
| Nc1ccc(S(=O)(=O)Nc2ccnn2-c2ccccc2)cc1 | 99.7% (inactive) |
| O=C(Nc1cccc(-n2ccc3c(NC(=O)c4ccccc4)nccc32)c1)Nc1cc(C(F)(F)F)cc(C(F)(F)F)c1 | 12.7% (inactive) |
| Nc1nccc2c1ccn2-c1cccc(NC(=O)c2ccc(N3CCOCC3)c(C(F)(F)F)c2)c1 | 25.6% (inactive) |
| COc1ccc(-c2nn(-c3ccc(NC(=O)Nc4cc(C(F)(F)F)cc(C(F)(F)F)c4)cc3)cc2-c2ccncc2)cc1Cl | 17.2% (inactive) |
| CN(C)CCS(=O)(=O)Nc1cc(-c2ccc3ncnc(Nc4ccc(F)c(Cl)c4)c3c2)cnc1Cl | 22.6% (inactive) |
| O=C(CSc1nnc(-c2cc3c([nH]c4ccccc43)c(-c3cccc(O)c3)n2)n1-c1ccccc1)c1ccccc1 | 67.7% (inactive) |
| CNCCCOc1c(Br)cc(CCNC(=O)/C(Cc2cc(Br)c(OC)c(Br)c2)=N/O)cc1Br | -74% (active) |
| O=C(Nc1cccc(-n2ccc3c(NC(=O)c4ccccc4)nccc32)c1)c1cc(N2CCOCC2)cc(C(F)(F)F)c1 | 18.8% (inactive) |
| CCC1(C(N)=O)CC2C=CC1CC2 (stereo unspecified) | 118% (inactive) |
| [2H]c1nc(Nc2ncc(F)c(-c3cc(F)c4nc(C)n(C(C)C)c4c3)n2)c([2H])c([2H])c1CN1CCN(CC)CC1 | 47.8% (inactive) |
| O=C1c2ccccc2OC=C(c2ccccc2)N1CCCCN1CCCCC1 | 20.4% (inactive) |
| O=S(=O)(Nc1cccc2cc(OS(=O)(=O)c3ccccc3)ccc12)c1ccccc1 | 70.1% (inactive) |
| COc1cc(CN(c2ccc(Cl)cc2)C2OC(=O)c3ccccc32)cc(OC)c1OC (stereo unspecified) | 61.3% (inactive) |
| O=C(Nc1ccc(-n2ccc3c(NC(=O)c4ccccc4)nccc32)cc1)c1cccc(C(F)(F)F)c1 | 39.8% (inactive) |
| O=C(Nc1ccc(-n2ccc3c(NC(=O)c4ccccc4)ncnc32)cc1)Nc1cccc(Cl)c1Cl | -31.9% (active) |
| CC1OC(n2c3ccccc3c3c4c(c5c6ccccc6[nH]c5c32)C(=O)N(CCN[C@@H]2CCC[C@H]2N)C4=O)CC(O)C1O (stereo partly specified) | 13.7% (inactive) |

| Structure (SMILES) | growth |
| --- | --- |
| O=C(Nc1cccc(-n2ccc3c(NC(=O)c4ccccc4)nccc32)c1)c1cccc(C(F)(F)F)c1 | 25% (inactive) |
| CC(=O)c1cc2c(c(O)c1C)C(=O)C(=O)c1c(O)cccc1-2 | -41.4% (active) |
| O=S(c1ccccc1)c1ccc2nnnn2n1 (stereo unspecified) | 101% (inactive) |
| O=C1OC(N(Cc2ccc(Cl)cc2)c2ccccc2)c2ccccc21 (stereo unspecified) | 94.6% (inactive) |
| COc1ccc(Cn2cc3c(c2-c2cc(OC)c(OC)c(OC)c2)CCc2c(CO)noc2-3)cc1 | 30.3% (inactive) |
| O=C1C(Cl)=C(Nc2ccccc2)C(=O)C(Cl)=C1Nc1ccccc1 | 109% (inactive) |
| O=S(=O)(CCN1CCOCC1)Nc1cncc(-c2ccc3ncnc(Nc4ccc(F)c(Cl)c4)c3c2)c1 | 66.7% (inactive) |
| COC1=C(OC)C(=O)C=CC1=O | 103% (inactive) |
| Nc1nc(-c2cc3c(cc2Cl)NC(=O)/C3=C/c2ccc(Cl)cc2)cs1 | 48.8% (inactive) |
| O=C(NCCNc1nccc(-c2c(-c3cccc(O)c3)nc3sccn23)n1)Nc1cc(C(F)(F)F)cc(C(F)(F)F)c1 | 82.8% (inactive) |
| CCn1c(SC)nnc1-c1cc2c([nH]c3ccccc32)c(-c2cccc(O)c2)n1 | 39.5% (inactive) |
| C=CC(=O)Nc1cccc(Nc2nc(Nc3ccc(OCCOC(F)F)cc3)ncc2F)c1 | 22% (inactive) |
| NC(=O)C1=C[C@H]2[C@H]3C=C[C@@]2(O)C(=O)O[C@@H]3O1 | 57.6% (inactive) |
| COc1ccc(-c2ccc(NC(=O)Nc3ccc(Cl)c(C(F)(F)F)c3)c(C)n2)cc1 | 57.4% (inactive) |
| O=C(Nc1ccc(-n2ccc3c(NC(=O)c4ccccc4)ncnc32)cc1)Nc1ccc(Cl)c(C(F)(F)F)c1 | 16.4% (inactive) |
| COc1cc(Cn2cc3c(c2)-c2onc(CO)c2CC3)cc(OC)c1OC | 94.3% (inactive) |
